Data from PubChem BioAssay (NCATS).
Inconclusive results are not listed. A call without a number means that no potency is given here. Active and inactive are the calls of the source. Unless noted, calls come from the whole dose curve; as a rule, active = well fitted curve in the direction sought with a large enough effect; inconclusive = small, poorly fitted or top-dose-only effect, or another doubt; inactive = no such curve, though single readings can be large; an effect the other way counts as inactive or inconclusive.

What was measured:
[1] = target: Aldehyde dehydrogenase, mitochondrial (Homo sapiens) (UniProt P05091); assay: qHTS for Inhibitors of the Aldehyde Dehydrogenase Family (ALDH2) Confirmatory screens (AID 2061303; active = well fitted inhibition curve with a large enough effect; title and protocol of this record describe different tests; note: nearly all actives have a fitted effect of over 45% in size)
[2] = qHTS for Inhibitors of the Aldehyde Dehydrogenase Family (ALDH1A2, ALDH1A3, ALDH2, ALDH3A1) (AID 2061307); note: nearly all actives have a fitted effect of over 50% in size; for potency: test system not described further here; potency is the fitted concentration of half-maximal effect
[3] = target: Aldehyde dehydrogenase, mitochondrial (Homo sapiens) (UniProt P05091); assay: qHTS for Inhibitors of the Aldehyde Dehydrogenase Family (ALDH2) Primary screen (AID 2061308); note: nearly all actives have a fitted effect of over 55% in size
[4] = target: Retinaldehyde dehydrogenase 3 (Homo sapiens) (UniProt P47895); assay: qHTS for Inhibitors of the Aldehyde Dehydrogenase Family (ALDH1A3) Confirmatory screens (AID 2061311); note: nearly all actives have a fitted effect of over 60% in size; note: potency is the fitted concentration of half-maximal effect
[5] = target: Retinal dehydrogenase 2 (Homo sapiens) (UniProt O94788); assay: qHTS for Inhibitors of the Aldehyde Dehydrogenase Family (ALDH1A2) Confirmation screens (AID 2061314); note: nearly all actives have a fitted effect of over 65% in size
[6] = target: Retinaldehyde dehydrogenase 3 (Homo sapiens) (UniProt P47895); assay: qHTS for Inhibitors of the Aldehyde Dehydrogenase Family (ALDH1A3) Primary screen (AID 2061315)
[7] = target: Aldehyde dehydrogenase 1A1 (Homo sapiens) (UniProt P00352); assay: qHTS for Inhibitors of the Aldehyde Dehydrogenase Family (ALDH1A1) Confirmatory screens (AID 2061316); note: nearly all actives have a fitted effect of over 65% in size; note: potency is the fitted concentration of half-maximal effect

SMILES	Potency [1]	Potency [2]	Potency [3]	Potency [4]	Potency [5]	Potency [6]	Potency [7]
CCC(=O)C1CCCN(C(=O)CC(c2ccc3c(c2)OCO3)c2c(O)cc(OC)cc2OC)C1 (stereo not given)	inactive	inactive	inactive	inactive	inactive	inactive	inactive
NC(=O)c1ccc(C[C@H](C(=O)O)N2C(=O)c3ccc(C(=O)O)cc3C2=O)cc1	inactive	inactive	inactive	inactive	inactive	inactive	inactive
FC(F)(F)c1cc(N2CCN(C(=S)Nc3cc(Cl)ccn3)CC2)cc(C(F)(F)F)c1	inactive	inactive	inactive	inactive	inactive	inactive	22.5 µM (active)
Cc1cc(NC(=O)c2ccc([S+](=O)([O-])NCc3ccc(Cl)c(Cl)c3)cc2)no1	inactive	inactive	inactive	inactive	inactive	inactive	inactive
Oc1cccc2cc(C3CC3)cnc12	inactive	0.634 µM (active)	inactive	31.6 µM (active)	–	inactive	–
Cn1ncc(-c2nnc(-c3ccccc3)n2CCCn2ccnc2)c1N	inactive	inactive	inactive	inactive	inactive	inactive	inactive
